# Measurements from PubChem BioAssay AID778 (Sanford-Burnham Center for Chemical Genomics, 2007).
# Out of some 96,000 compounds screened, about 20,000 (21%) were called active. Not all results are given here. Unmarked numbers belong to inactive results.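 How the source made its calls: active means CYP2C19 inhibition above a set limit at 5 µM in the primary screen (cut at about 50% in these data); inactive means the rest.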
# Target: Cytochrome P450 2C19 (Homo sapiens) (UniProt P33261)
# Test: blockers of cytochrome P450 2C19 activity – biochemical, luminescence, ADME assay, primary screen (AID 778);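 further: plate controls were negative control wells for no effect and 2.5 mM tranylcypromine positive control for full effect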
# Conditions: CYP2C19 Supersomes, luciferin-H EGE luminescence, 30 min; at 5 µM; hits give high values
# Cytochrome P450 2C19 (Homo sapiens), sequence (P33261 whole entry, looked up): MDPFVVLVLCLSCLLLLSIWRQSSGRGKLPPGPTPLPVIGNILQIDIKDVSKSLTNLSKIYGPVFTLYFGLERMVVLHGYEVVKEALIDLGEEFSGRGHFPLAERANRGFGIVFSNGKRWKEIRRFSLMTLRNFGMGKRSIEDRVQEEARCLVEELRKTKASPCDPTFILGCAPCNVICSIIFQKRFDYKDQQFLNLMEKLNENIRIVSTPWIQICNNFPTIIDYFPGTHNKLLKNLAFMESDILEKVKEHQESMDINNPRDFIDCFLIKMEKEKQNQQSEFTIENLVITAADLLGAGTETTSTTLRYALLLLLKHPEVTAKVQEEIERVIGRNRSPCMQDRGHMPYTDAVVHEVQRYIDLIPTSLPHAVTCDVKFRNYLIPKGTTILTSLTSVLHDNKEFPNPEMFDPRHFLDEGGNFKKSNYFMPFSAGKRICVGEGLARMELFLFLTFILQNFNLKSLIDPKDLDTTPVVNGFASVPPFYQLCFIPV
row,SMILES,inhibition
1,CCN1C(=O)CS/C1=N\c1nccs1,19%
2,N#Cc1ccc(Oc2cc(C(F)(F)F)nc(-c3ccccn3)n2)cc1,6.7%
3,COC(=O)c1ccccc1NC(=O)c1ccccc1NS(C)(=O)=O,62.7% (active)
4,O=P(c1cccs1)(c1cccs1)c1cccs1,7.9%
5,CCN1CCN(C(=O)c2cc3cc4ccc(OC)cc4nc3s2)CC1,-9.4%
6,COc1ccc(OC)c2c1sc(=NC(=O)CN1C(=O)CCC1=O)n2C,11.6%
7,CCC1CCCCN1CCNS(=O)(=O)c1ccc2c(c1)CCN2C(C)=O (stereo not given),-3.7%
8,O=C(O)c1cnn2c(C(F)(F)F)cc(-c3ccccc3)nc12,20.2%
9,COc1ccc(OC)c(Nc2nc(-c3ccc(O)c(O)c3)cs2)c1,27.6%
10,CC(C)Nc1nc(N(c2ccccc2)c2ccccc2)nc(-n2ccnc2)n1,39.2%
11,Cc1ccc(Oc2nc3ccccc3n3c(C)nnc23)cc1,-14.5%
12,CCN(CC)S(=O)(=O)c1ccc(N(C)Cc2ccc(C(F)(F)F)cc2)nc1,85.1% (active)
13,COc1ccc2c(c1OC)C(=O)OC2Nc1nc(-c2ccccc2)cs1 (stereo not given),12%
14,Cn1c(N)c(C(=O)COC(=O)C23CC4CC(CC(C4)C2)C3)c(=O)n(C)c1=O,13.1%
15,CC(=C1C(=O)c2ccccc2C1=O)N1CCN(c2ccccn2)CC1,13.1%
16,COc1ccc(/C(N)=N/OC(=O)Oc2ccccc2)cc1,58.6% (active)
17,N#C/C(=C1\CCCN1)c1nc(-c2ccccc2)cs1,54.2% (active)
18,COC(=O)COc1ccc(S(=O)(=O)Nc2ccc(NC(C)=O)cc2)cc1,69.1% (active)
19,Cc1cc(-c2ccccc2)nc(N2CCC(C(=O)NC34CC5CC(CC(C5)C3)C4)CC2)n1,8.2%
20,CC(=O)Nc1ccc(S(=O)(=O)Nc2nc3n(n2)C(c2ccccc2)CC(=O)N3)cc1 (stereo not given),-6%
21,c1ccc(CSc2ncnc3c2sc2nc(N4CCOCC4)c4c(c23)CCCC4)cc1,4%
22,CCOC(=O)CSc1nnc(CNc2nc(-c3ccccc3)cs2)n1C,35%

row,SMILES,inhibition
1,O=C(Nc1ccc(Cl)cc1)c1ccsn1,25.4%
2,O=C1c2ccccc2C2=Nc3ccccc3SC(c3ccccc3F)C12 (stereo not given),8%
3,CC(C)C(c1nnnn1CCc1ccccc1)N1CCN(C(=O)c2ccco2)CC1 (stereo not given),15.7%
4,Cc1ccc(S(=O)(=O)N(C)CC(=O)NC2CCCC2)cc1,11.9%
5,Cn1c(NN)nc2sc3c(c2c1=O)CCC3,78.4% (active)
6,CCOC(=O)c1ccc(-c2ccc(C(=O)Nc3cccnc3)o2)cc1,14.1%
7,COc1ccc(CN2CCCCC2C)cc1OC (stereo not given),3%
8,CCOC(=O)c1cc2n(c1C)-c1ccccc1C2=O,17.8%
9,N#Cc1ccsc1NC(=O)CN1CCCCC1,-6.2%
10,O=C(CS(=O)(=O)Cc1ccccc1)NCC1CCCO1 (stereo not given),-6.7%
11,CCOC(=O)N1CCN(Cc2oc(CO)cc(=O)c2O)CC1,5.4%
12,O=C(c1ccc(S(=O)(=O)N2CCOCC2)cc1)N1CCN(c2ccccc2)CC1,-4.7%
13,COC(=O)c1ccccc1NC(=O)CN(Cc1ccc(Cl)cc1)S(C)(=O)=O,96.6% (active)
14,O=C(Nc1nc(-c2ccc3c(c2)OCO3)cs1)c1ccncc1,63.2% (active)
15,COc1ccccc1N=C(C)C1=C(O)COC1=O,27.5%
16,CCCCNC(=O)CCn1c(=S)[nH]c2cc3c(cc2c1=O)OCO3,41.9%
17,COc1ccc(NC(=O)CSc2nnc(-c3cccs3)n2Cc2ccco2)cc1OC,35.6%
18,COC(=O)c1nc(NC(=O)c2ccccc2)n[nH]1,1.9%
19,CCn1c(O)c2ccc(C(=O)N=NC(=O)c3cccnc3)cc2c1O,-5.7%
20,CCN(CC)C(=O)CSc1nnc(-c2cccc(OC)c2)o1,26.3%
21,O=C(NCc1ccco1)c1cnn2c(C(F)(F)F)cc(-c3ccco3)nc12,20.3%
22,CC(=NCC1CCCO1)c1c(O)[nH]c(=O)[nH]c1=O (stereo not given),-7.7%

row,SMILES,inhibition
1,Cn1c(Cc2csc(N)n2)nnc1SC/C=C/c1ccccc1,61.6% (active)
2,O=C(NNS(=O)(=O)c1ccc(Cl)cc1)C1CCN(Cc2ccccc2)CC1,6%
3,COc1ccc(Nc2oc(-c3ccccc3Cl)nc2C#N)cc1,1.2%
4,COc1ccc(C2C(C#N)=C(N)Oc3n[nH]c(C)c32)cc1CN1CCN(c2ccc(F)cc2)CC1 (stereo not given),70.4% (active)
5,CN1CCN(S(=O)(=O)c2ccc3[nH]cc(C(=O)O)c(=O)c3c2)CC1,3.6%
6,O=S(=O)(NCc1ccccc1Cl)c1cnc[nH]1,22.3%
7,CCCCN1C(=O)CC(N2CCOCC2)C1=O (stereo not given),-0.3%
8,CC1(C)CN=C(N2CCN(c3ncnc4sc5c(c34)CCCC5)CC2)S1,32%
9,CCC(=O)N(Cc1ccccc1)c1ccccn1,-5.8%
10,COc1ccc(C(F)(F)F)cc1N/C=C\c1nnnn1-c1ccc(C)cc1,40.8%
11,COc1ccc(C)cc1NC(=O)c1[nH]c(C)c(C(C)=O)c1C,51.5% (active)
12,Cc1ccnc(N2CCC(C(=O)NC3CCCCCC3)CC2)n1,94.4% (active)
13,CN1C(=O)c2ccc(NC(=O)c3c(F)c(F)c(F)c(F)c3F)cc2C1=O,-11.8%
14,CC(=O)NC1(c2cccc(F)c2)CCN(CC(=O)NC(C)C)CC1,3.9%
15,O=C(CCn1c(=O)[nH]c2ccccc2c1=O)NCCCN1CCN(c2cccc(Cl)c2)CC1,13.5%
16,CN(C)/C=C(/C(=O)c1ccc(Cl)cc1)S(=O)(=O)c1ccccc1,27.2%
17,COc1cccc(/C=N/NC(=O)c2cccc([N+](=O)[O-])c2)c1OS(=O)(=O)c1ccc(C)cc1,1.4%
18,COc1ccc(-c2nc3ccccc3n2CCC(C)C)cc1OC,61.3% (active)
19,CC(=O)Cc1nsc(NC(=O)c2ccc(COc3ccc(C)cc3)o2)n1,22.2%
20,CCOC(=O)/C(C#N)=C/c1ccc(OCC(=O)Nc2ccccc2)c(OC)c1,4.1%
21,Cc1ccc(NC(=S)Nc2ncccc2C)c(C)c1,86.3% (active)
